Reference: PubChem BioAssay AID1851 (National Center for Advancing Translational Sciences (NCATS), 2009)
Hit rate of the full screen: of about 16,000 compounds, about 4,000 (25%) were called active. Inconclusive results (about 26%) are left out. The call rests on the fitted dose curve; in most records, active means well fitted curve in the direction sought with a large enough effect; inconclusive means small, poorly fitted or top-dose-only effect, or effect the other way; inactive means no such curve, though single readings can be large or run the other way. Not all results are given here.

target: Cytochrome P450 2C9 (Homo sapiens) (UniProt P11712); assay: Cytochrome panel assay with activity outcomes; conditions: recombinant CYP, pro-luciferin dealkylation, luminescence, p450-cyp2c9; series mostly up to 57.1 µM; activity, negative = inhibition: at the top concentration
On the % scale 0 is the no-effect control and ±100 the full control effect.

Sequence of Cytochrome P450 2C9 (Homo sapiens) (P11712 whole entry, looked up): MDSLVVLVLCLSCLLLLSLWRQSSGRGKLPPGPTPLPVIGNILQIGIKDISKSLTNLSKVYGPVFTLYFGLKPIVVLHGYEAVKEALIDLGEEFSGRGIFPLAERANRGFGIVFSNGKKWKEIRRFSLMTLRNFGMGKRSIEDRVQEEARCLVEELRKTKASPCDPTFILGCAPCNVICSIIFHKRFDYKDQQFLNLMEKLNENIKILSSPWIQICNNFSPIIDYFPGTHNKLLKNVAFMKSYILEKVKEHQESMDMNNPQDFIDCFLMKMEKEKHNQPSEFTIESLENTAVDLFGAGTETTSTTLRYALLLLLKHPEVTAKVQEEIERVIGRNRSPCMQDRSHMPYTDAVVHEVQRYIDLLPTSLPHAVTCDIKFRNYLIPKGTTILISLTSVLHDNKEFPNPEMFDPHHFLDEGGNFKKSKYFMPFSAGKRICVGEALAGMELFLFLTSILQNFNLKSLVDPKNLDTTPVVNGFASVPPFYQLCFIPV

activity, negative = inhibition, inactive:
C[C@@]12C=CC(=O)C=C1CC[C@@H]1[C@@H]2[C@H](O)C[C@]2(C)[C@@H]1CC[C@]2(O)C(=O)CO 21.5% [at 25.6 µM]
O=C1CN(c2nc(-c3ccccc3)c3cc(Br)ccc3n2)c2ccccc2N1 -13.7%
O=C(Nc1ccccc1)N1CCCC2(CCN(C(=O)c3csnn3)CC2)C1 -12.1%
CCOc1cccc2cc(C(N)=O)c(=NCc3ccccc3)oc12 -15.9%
CCC1CCc2c(c3ccccc3[nH]c2=O)O1 (stereo not drawn) -24.7%
COc1ccccc1-c1nc(N(C)Cc2ccco2)c2ccccc2n1 -7.62% [at 2.29 µM]
O=C(Nc1cccc(F)c1)N1CCC2(CC1)CCN(C(=O)c1ccco1)CC2 -25.9%
Cc1ccc(C)c(C(=N)c2ccccc2Cc2ccccc2)c1 -26.1% [at 11.4 µM]
COc1ccc(NC(=O)N2CC3(CCN(C(=O)c4ccc(OC)cc4)CC3)C2)cc1 9.75%
N/C(=N\O)c1cn([C@@H]2O[C@@H](CO)[C@H](O)[C@@H]2O)c2ncnc(NO)c12 -5.39% [at 11.4 µM]
COCC(=O)N1CCC2(CC1)CCN(C(c1ccccc1)c1ccccc1)CC2 2.97%
NC(=Nc1ccccc1)NC(=O)c1nc(Cl)c(N)nc1N -6.89%
CCOC(=O)c1ccc(N/C=C/C(=O)c2ccc(OC)cc2)cc1 13.1%
CCOC(=O)c1cn(-c2nc(-c3ccc(Cl)cc3)cs2)c2c(F)c(N3CC(C)OC(C)C3)c(F)cc2c1=O (stereo not drawn) -40.2%
CN1CCc2c(c3c(n2C)CCN(C)[C@H]3c2ccccc2F)[C@@H]1c1ccccc1F 13.7%
c1ccc(NCCSc2nc3ccccc3s2)cc1 -12.4% [at 11.4 µM]
Cc1c(NC(=O)Cn2ccc([N+](=O)[O-])n2)c(=O)n(-c2ccccc2)n1C -3.82%
COc1ccccc1CN1CCCC2(CCN(C(=O)c3c(C)noc3C)CC2)C1 4.46%
CO[C@@H]1COC(=O)[C@@H](C)NC(=O)C/C=C\[C@@H](C)[C@H](NS(=O)(=O)c2ccc(C)cc2)COC(=O)[C@H](C)NC(=O)C/C=C\[C@H]1C 9.56% [at 11.4 µM]
CN(C)C(=O)c1ccc(-c2nc(Nc3ccc(F)cc3)c3ccccc3n2)cc1 -11.1% [at 2.29 µM]
O=C(CSc1nc2ccccc2c2ccccc12)c1ccccc1 -1.33% [at 11.4 µM]
C/C(CCN1CCc2nc(-c3ccccc3)c(-c3ccccc3)cc2C1)=N\OC[C@@H](O)[C@@H]1O[C@@H]2OC(C)(C)O[C@@H]2[C@H]1O -8.77% [at 11.4 µM]
O=S1(=O)N[C@H]2CC[C@@H]3NS(=O)(=O)N[C@H]4CC[C@H](N1)N4S(=O)(=O)N23 -6.3% [at 11.4 µM]
CN(C)C(=O)c1ccc(-c2ccc3ncnc(Nc4ccc(F)cc4)c3c2)cc1 6.1% [at 2.29 µM]
N#Cc1cccc(-c2cncnc2-n2ccnc2)c1 12.2% [at 2.29 µM]
c1ccc2c(c1)c1ccccc1n2Cn1c2ccccc2c2ccccc21 -11.7% [at 11.4 µM]
CCc1cccc(CC)c1NC(=O)CN(CC(=O)O)CC(=O)O 29.9% [at 25.6 µM]
O=C(O)Cc1cc(Cl)ccc1O 12.8% [at 11.4 µM]
C#CCCCO/N=C1/C[C@@H](O)[C@@H](O)[C@@H]2[C@@H]3C(=O)N(C[C@@H]4CCCO4)C(=O)[C@H]3CC[C@H]12 -17.1% [at 11.4 µM]
Cc1cnc(CNc2ncncc2-c2ccccc2CN(C)C)cn1 20.8% [at 2.29 µM]
Cc1noc(C)c1-c1ccc2ncnc(N(C)Cc3ccco3)c2c1 -29% [at 2.29 µM]
COc1ccccc1CNc1ncnc2ccc(-c3ccoc3)cc12 -19.5% [at 2.29 µM]
CC(C)=CCC/C(C)=C/CO/N=C1/C[C@@H](O)[C@@H](O)[C@@H]2[C@@H]3C(=O)N(Cc4ccc5c(c4)OCO5)C(=O)[C@H]3CC[C@H]12 -26.4% [at 11.4 µM]
COC(=O)C1(Cc2ccccc2)C=C2C(=C(C)C(=O)C2C)CN1 (stereo not drawn) -21.6%
COc1ccc(Oc2ncc3ncc(=O)n(C)c3n2)cc1 -23.5%

AC50, active:
CN(C)c1ncc2nc(-c3ccccc3)c(=O)n(C3CC3)c2n1 10 µM
Cc1cccc(NC2=NC(=S)N(c3ccc(C(=O)O)cc3)C23CCCCC3)c1 25.1 µM
COc1ccc(C(=O)n2c(SC)nc3cc4c(cc32)OCCO4)cc1 1.41 µM
O=C(Nc1ccc(Cl)cc1)OCCn1nnnc1C(c1ccccc1Cl)N1CCOCC1 (stereo not drawn) 4.47 µM
CCCCC1CCC(c2nc(-c3ccccn3)no2)CC1 (stereo not drawn) 14.1 µM
COc1cc(/C=N/Nc2snc(SC)c2C#N)cc(OC)c1OC 4.47 µM
O=C1NCC2=C1C(c1ccc(Br)cc1)Nc1ccccc1N2 (stereo not drawn) 8.91 µM
O=C(NCc1cc(F)cc2c1OCCO2)[C@H]1C[C@@H]1[C@H](NP(=O)(c1ccccc1)c1ccccc1)c1ccccc1 12.6 µM
COc1ccc(C2C(=O)N(C3CCCCCC3)CC(=O)N2Cc2ccccc2)cc1OC (stereo not drawn) 12.6 µM
O=c1c(-c2ccccc2)nc2cncnc2n1-c1ccccc1 15.8 µM
CCOC(=O)c1cccc2c1-c1ccccc1/C2=N/O 8.91 µM
Cc1noc(NS(=O)(=O)c2ccc(N/C=C/C(=O)c3ccc4c(c3)OCO4)cc2)c1C 12.6 µM
Cc1sc(=NC(=O)c2ccco2)n(C)c1-c1ccccc1 1.12 µM
COc1ccc(-c2oc3ccccc3c(=O)c2OC(=O)c2ccc(C)cc2)cc1 1.26 µM
COc1cccc(NC(=S)NNC(=O)C(C)n2nc(C)c([N+](=O)[O-])c2C)c1 (stereo not drawn) 5.01 µM
CCCCCOC(=O)c1c(N)n(CCOC)c2nc3ccccc3nc12 5.01 µM
CCOC(=O)c1cc2c(C(F)(F)F)cc(-c3ccccc3)nc2o1 2.24 µM
O=C(NCCc1c[nH]c2ccccc12)[C@H]1C[C@@H]1[C@H](NP(=O)(c1ccccc1)c1ccccc1)c1ccccc1 2 µM
Cc1ccc(Cn2nnc3c(=O)[nH]c(C4CCN(C(=O)Cc5cccs5)CC4)nc32)cc1 0.708 µM
COc1cccc(C(=O)n2c(SC)nc3cc4c(cc32)OCCO4)c1 20 µM
O=C(Nc1ccccc1N1CCN(C(=O)c2ccccc2)CC1)c1cc(Br)ccc1Cl 2.51 µM
Cc1ccc(C(=O)NNC(=S)NC(=O)c2ccc(Cl)cc2)cc1 2 µM
Clc1ccc(COn2c(-c3ccccc3)nc3ccccc32)cc1 10 µM
